Screening results from PubChem.
LMNA splice mod: changes lamin A minigene splicing in HeLa cells. HeLa LMNA splicing GFP/RFP minigene ratio, 48 h. Potency, µM (top dose mostly 46.1 µM), for the others: at the top dose ratio change, negative = inhibition, hits mostly inhibitors. 200,000 compounds, 0.01% hits. AID 1487; active means well fitted inhibition curve with a large enough effect in the signal ratio, with a control signal flat, not every such curve was filed as active; inconclusive means small, poorly fitted or top-dose-only effect, or effect the other way, or a change in a side signal; the % refers to the signal ratio
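S3 HeLa stable clones carrying a lamin A-EGFP splicing minigene plus DsRed2 were seeded at 600 cells/well in Opti-MEM with 2% FBS, pin-dosed and incubated 48 h at 37°C. Acumen cytometry (488 nm) gave the GFP/RFP total-intensity ratio.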
ALDH1A1 inh: ALDH1A1 (human) enzyme inhibition | Purified ALDH1A1, NADH fluorescence, propionaldehyde substrate | Potency, µM (doses to about 75.3 µM), inactives show at the highest dose activity, negative = inhibition, most hits filed as inhibitors | 220,000 compounds, 7.3% hits | AID 1030; active means well fitted inhibition curve with a large enough effect, not every such curve was filed as active; inconclusive means small, poorly fitted or top-dose-only effect, or another doubt; inactive means no such curve, though single readings can be large or run the other way;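 further: plate controls were no enzyme wells and a reference inhibitor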
Target sequence (P00352 whole entry, looked up): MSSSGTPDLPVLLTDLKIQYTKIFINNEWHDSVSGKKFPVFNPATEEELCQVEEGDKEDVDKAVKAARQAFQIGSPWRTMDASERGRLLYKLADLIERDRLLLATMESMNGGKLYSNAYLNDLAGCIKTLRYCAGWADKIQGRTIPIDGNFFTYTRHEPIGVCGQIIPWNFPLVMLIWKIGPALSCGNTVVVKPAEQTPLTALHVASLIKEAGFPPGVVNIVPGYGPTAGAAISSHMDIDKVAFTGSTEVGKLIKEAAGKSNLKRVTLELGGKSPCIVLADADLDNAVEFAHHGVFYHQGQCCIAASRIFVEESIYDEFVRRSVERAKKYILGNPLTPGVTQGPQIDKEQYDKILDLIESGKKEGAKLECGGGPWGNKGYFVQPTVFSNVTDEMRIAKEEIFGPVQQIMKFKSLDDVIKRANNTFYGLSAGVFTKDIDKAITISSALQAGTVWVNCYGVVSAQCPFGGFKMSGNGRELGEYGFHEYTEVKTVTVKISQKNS
HPGD block: blocks human HPGD enzyme activity | P15428 | purified HPGD, NADH fluorescence kinetic, PGE2 substrate | Potency, µM, for inactives: top-dose activity change, negative = inhibition, usual class: inhibitors | 150,000 compounds, 4.3% hits | AID 894; active means well fitted inhibition curve with a large enough effect, not every such curve was filed as active; inconclusive means small, poorly fitted or top-dose-only effect, or another doubt; inactive means no such curve, though single readings can be large or run the other way
Target sequence (P15428 whole entry, looked up): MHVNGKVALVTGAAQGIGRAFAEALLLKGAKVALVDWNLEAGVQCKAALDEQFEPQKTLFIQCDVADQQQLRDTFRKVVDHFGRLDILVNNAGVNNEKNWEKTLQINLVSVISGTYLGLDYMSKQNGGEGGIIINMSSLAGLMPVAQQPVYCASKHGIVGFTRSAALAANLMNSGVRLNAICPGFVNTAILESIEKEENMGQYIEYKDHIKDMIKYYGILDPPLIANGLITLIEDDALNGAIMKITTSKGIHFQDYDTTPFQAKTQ
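NADH formation kinetics: reaction with 30 uM PGE2 and 1 mM NAD+ (final), 20 nM enzyme, Tris-HCl pH 8 with Tween 20, after 15 min compound preincubation at room temperature. Fluorescence change, last versus first of five reads.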
IMPase Li cell: membrane-permeable IMPase blocker, potentiated with lithium | AID 1457 | CHO-M1 cells, IP1 TR-FRET (IP-One), carbachol + lithium | 210,000 compounds, 0.35% hits | Potency, µM (titrated, usually from 59.4 µM), without a hit: top-dose activity, negative = IMPase inhibition, most hits filed as inhibitors;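 further: IP1 builds up when IMPase is blocked and the TR-FRET signal falls; plate controls were basal vehicle for no effect and high inhibitor control for full effect; nearly all actives have a fitted effect of over 50% in size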
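Readout is a homogeneous TR-FRET IP1 immunoassay (Ex 320, Em 665 and 620), where raised cytosolic IP1 lowers signal. Cells were CHO-M1 treated 30 min at 37C with test compounds plus a little lithium; AC50 values came from Hill-equation fitting.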
Luc counter: Kinase-Glo luciferase inhibition (counter-screen). Kinase-Glo luciferase, ATP luminescence, 8 min. Potency, µM (titrated, usually from 38.3 µM), without a hit: at the top dose activity change, negative = inhibition, hits mostly inhibitors. 200,000 compounds, 0.28% hits. AID 1379; further: nearly all actives have a fitted effect of over 60% in size
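Luminescence was the read-out, taken after 8-minute incubation at ambient temperature. Luciferase turned over luciferin with 10 uM ATP in imidazole pH 7.2 buffer containing KCl, MgCl2, Tween 20 and BSA.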
Starred values were filed as active, the others as inactive; u = inconclusive; x = no result shown; [ ] = remark or other dose. This is a sample that favours compounds with a hit; in the whole collection about 9% have one here. Unless noted, the call rests on the fitted dose curve; in most records, active means well fitted curve in the direction sought with a large enough effect; inconclusive means small, poorly fitted or top-dose-only effect, or another doubt; inactive means no such curve, though single readings can be large; an effect the other way counts as inactive or inconclusive. Unless noted, on the % scale 0 is the no-effect control and ±100 the full control effect; potency means the concentration at half of the fitted maximal effect.

SMILES | LMNA splice mod | ALDH1A1 inh | HPGD block | IMPase Li cell | Luc counter
COc1ccc(/C=N/NC(=O)CNC(=O)C2COc3ccccc3O2)cc1OC (centres undefined) | -4% | u | -23% | 12% | -1%
Cc1cc(C)c2cc(C(O)c3nnnn3Cc3ccccc3)c(=O)[nH]c2c1 (centres undefined) | 13% | -11% | -24% | 11%[38.3 µM] | 1%
CCOc1ccc(NC(=O)c2c(OC)cccc2OC)cc1 | x | -3% | x | -8% | 3%
Cc1oc(C)c2c(=O)ccc3c(c12)OC(N)=C(C#N)C3c1ccc(F)cc1 (centres undefined) | u | 14µM* | 25µM* | 15%[38.3 µM] | -4%
O=C(O)/C=C\C(=O)Nc1ccc(F)c(F)c1F | x | 22µM* | x | x | x
COc1ccccc1CN1CCNC(=O)C1CC(=O)NCCc1cnccn1 (centres undefined) | x | -9% | x | 7% | 2%
Cc1cc(C)c2ccc3c(C)c(C)nc3c2[nH]1 | x | -10% | x | -8% | -2%
CC1CCCCC1NCC(=O)NCc1ccc(F)cc1 (centres undefined) | 6%[46 µM] | -7% | x | 20% | 2%
Cc1cc2cc(CNC(=O)c3cccc([N+](=O)[O-])c3)ccc2n1C | u | u | u | 4% | 0%
CCOC(=O)C1(C)/C(=N/Nc2ccccc2)C(=O)C(=O)N1c1ccccc1 (centres undefined) | 5% | u | -15% | 28%[38.3 µM] | -1%
Fc1ccccc1N=C1NN=C(c2ccccc2)CS1 | u | u | x | 15% | -3%
Cc1ccccc1-n1c(C)cc(/C=N/NC(=O)c2ccncc2)c1C | 10% | 32µM* | -17% | 1%[38.3 µM] | -4%
Cc1ccc(NC(=O)c2cc(S(=O)(=O)N(C)C3CCCCC3)ccc2F)cc1C | 0%[46 µM] | x | x | x | x
COc1cccc(-c2csc(N3CCN(C(=O)Nc4ccccc4Cl)CC3)n2)c1 | u | 22µM* | x | 18% | 0%
COC(=O)C[N+](C)(C)C/C=C\c1ccccc1 | x | -2% | x | 18% | 0%
COc1ccc(-c2[nH]ncc2CNCCc2ncccc2C)cc1F | x | u | x | 21% | 3%
CCN(CC)S(=O)(=O)c1ccc2c(c1)nc(CCC(=O)Nc1ccc3c(c1)OCO3)n2CC | u | 2.8µM* | -11% | 8% | -4%
S=C(Nc1ccc2[nH]ccc2c1)NC1CCCCC1 | x | 2% | x | x | x
C#CCCOC(=O)N1C2=NC(C(=O)OC)=C(C(=O)OC)[C@@H]3N(CC#CC)c4ccccc4[C@]23C[C@H]1C(=O)OC | 6%[9.22 µM] | 7%[13.5 µM] | -4% | 8% | -6%[7.66 µM]
COc1cc(Cl)cc(C=O)c1OCC(=O)O | x | -4% | x | 1% | 3%
CCc1c(C)sc(NC(=O)C2CCCCC2C(=O)O)c1C(N)=O (centres undefined) | 8% | 1.6µM* | 4µM* | 2%[38.3 µM] | 7%
Cc1cc(C)n(S(=O)(=O)c2ccc(Cl)c(Cl)c2Cl)n1 | 0% | 6% | -15% | 9% | 4%
O=C(/C=C/c1ccc(F)cc1)c1ccccc1Br | u | u | -22% | 15% | 1%
CCOC(=O)c1oc2ccccc2c1NC(=O)c1ccc(Cl)s1 | -13% | 81% | -20% | 35%[38.3 µM] | 7%
O=C(COc1ccc(S(=O)(=O)NC2CCCCC2)cc1)NC1CCCCC1 | -15% | -11% | 2% | 15% | 3%
SMILES | LMNA splice mod | ALDH1A1 inh | HPGD block | IMPase Li cell | Luc counter
COc1ccc(Cl)cc1NC(=O)C1CCN(S(=O)(=O)c2ccc3c(c2)CC(C)N3C(C)=O)CC1 (centres undefined) | -3%[46 µM] | x | x | x | x
CCc1cc[n+](-c2nc3ccccc3nc2[N-]S(=O)(=O)c2ccc(Br)s2)cc1 | u | 0.95µM* | 1% | -20% | -1%
CCOC(=O)c1ccc2c(c1)nc(SCC(=O)N1CCCCC1)n2CC | 14% | u | 5µM* | u | 7%
COc1ccc2nc3c(cc2c1)Cc1ccccc1-3 | x | u | u | 12% | 13µM*
O=C(c1ccccc1)c1cc2ccc(O)cc2oc1=O | 2% | u | u | 5%[38.3 µM] | 11µM*
COc1ccccc1CNC(=O)[C@@H]1CCCN1S(=O)(=O)c1ccc(C)cc1 | 3%[46 µM] | 1% | x | 4% | 0%
O=c1cc(CO)oc(C(Nc2ccccn2)c2ccc(F)cc2)c1O (centres undefined) | -18% | 8.9µM* | -22% | -6% | 0%
N#Cc1c(SCC(=O)N2CCCCC2)nsc1SCC(=O)N1CCCCC1 | -3% | 18µM* | 13µM* | 5%[38.3 µM] | 4%
O=C(Nc1ccc2c(c1)OCCO2)c1ccc(S(=O)(=O)N2CCCCC2)cc1 | u | 25µM* | -14% | -3%[38.3 µM] | 11%
COc1ccc(-c2nnn(CC(=O)Nc3sc4c(c3C#N)CCCC4)n2)cc1 | 8% | 10µM* | -18% | 23%[38.3 µM] | -6%
O=C(CCl)Nc1ccccc1Sc1ccc(Cl)cc1 | u | 4µM* | -11% | 17%[38.3 µM] | -1%
COc1ccccc1-c1nnc(SCC(=O)NC2CCCCC2)o1 | u | 7% | -18% | 1% | 6%
CN(C)c1nc(C=C(C#N)C#N)c(Cl)n1-c1ccc(F)cc1 | u | -8% | x | 7% | 8%
S=C(Nc1ccccc1)Nc1ccccc1C#Cc1ccccc1 | x | 18µM* | u | 7% | -9%
Cc1ccc(NC(=O)NC2=N/C(=C(/C#N)C(=O)N3CCCC3)c3ccccc32)cc1 | 10% | 0.63µM* | -21% | 4%[38.3 µM] | -2%
COc1ccc(C(C)=O)cc1COc1ccccc1[N+](=O)[O-] | u | 3.2µM* | x | 1% | 3%
COC(=O)c1nnc(C(=O)NCc2ccccc2)c2[nH]c3ccc(OC)cc3c12 | x | -3% | -1% | 17% | 0%
COc1ccccc1OCCNc1cc(N2CCCCC2)ccc1[N+](=O)[O-] | u | 18µM* | -19% | 9% | 2%
COC(=O)C1Sc2[nH]c(=O)sc2C2c3ccccc3OC(=O)C12 (centres undefined) | -15% | u | -2% | -1%[38.3 µM] | 3%
CN(C(=O)c1cccn(Cc2ccccc2)c1=O)c1ccccc1 | x | -3% | x | -3% | -2%
COc1ccc(-c2nc3sc(CCNC(=O)C(=O)Nc4cc(F)ccc4F)c(C)n3n2)cc1 | -9%[46 µM] | x | x | x | x
Cn1c(=O)c2c(nc(Cc3ccccc3)n2CC(=O)O)n(C)c1=O | x | 6%[13.5 µM] | -5% | -6% | -1%[7.66 µM]
COc1ccc(OC)c2sc(N3CCCCC3)nc12 | 13% | u | 16µM* | 31%[38.3 µM] | -3%
Cc1ccccc1Nc1nc(N)c2ccccc2n1 | u | -3% | x | 7% | 13µM*
CC(CNC(=O)c1nnc(Cc2ccc(F)cc2)o1)c1ccccc1 (centres undefined) | 7%[46 µM] | x | x | x | x
O=C(Cn1cnc2ccccc21)OCC(=O)N1CCCc2ccccc21 | -1% | 14µM* | -4% | 14%[38.3 µM] | 0%
O=c1cc(-c2ccccc2)n(S(=O)(=O)c2ccccc2)o1 | 17% | 25µM* | -18% | 21%[38.3 µM] | -1%
O=C(O)CCNS(=O)(=O)c1ccc2c(c1)OCCCO2 | -4%[46 µM] | 0% | x | 0% | 1%
